Laboratory results from PubChem BioAssay (EPA / NIEHS).
The source made the active and inactive calls. Rule for the calls: active = hit-call score of the fitted dose curve at least 0.9, where 1 is the maximum; inconclusive = response in the unintended direction; inactive = score below 0.9. Peptide text beside a SMILES is read from it.

Biological target: Peroxisome proliferator-activated receptor gamma (Homo sapiens) (UniProt P37231)
Experiment: OT_PPARg_PPARgSRC1_1440: Odyssey Thera (OT) 24-hour Protein-Complementation Assay for Peroxisome Proliferator-activated Receptor Gamma/ SRC-1 Co-activator (AID 2283388);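 note: nuclear to cytoplasmic ratio of reconstituted Venus YFP fluorescence in fixed imaged cells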
Experimental: OT_PPARg_PPARgSRC1_1440 is a cell-based assay that uses HEK293T, a human kidney cell line, with measurements taken at 24 hours after chemical dosing in a 384-well plate.OT_PPARg_PPARgSRC1_1440 is one of one assay component(s) measured or calculated from the OT_PPARg_PPARgSRC1_1440 assay. It is designed to make measurements of protein fragment complementation, a form of binding reporter, as detected with fluorescence intensity signals by Protein-fragment Complementation technology.Data from the assay component OT_PPARg_PPARgSRC1_1440 was analyzed into 1 assay endpoint. This assay endpoint, OT_PPARg_PPARgSRC1_1440, was analyzed in the positive analysis fitting direction relative to DMSO as the negative control and baseline of activity. Using a type of binding reporter, measures of receptor for gain-of-signal activity can be used to understand the binding at the pathway-level as they relate to the gene PPARG. Furthermore, this assay endpoint can be referred to as a primary readout, because the performed assay has only produced 1 assay endpoint. To generalize the intended target to other relatable targets, this assay endpoint is annotated to the nuclear receptor intended target family, where the subfamily is non-steroidal.
The OT PPARg/SRC-1 assay assessed receptor-chemical interactions using a rapidly maturing, intensely fluorescent mutant of YFP known as Venus, rationally dissected into two separate fragments. The fragments were obtained as follows: first, fragments coding for YFP1 and YFP2 (corresponding to amino acid residues 1-158 and 159-239 of the full length YFP, respectively) were generated by oligonucleotide synthesis (Blue Heron Biotechnology), and then PCR mutagenesis was used to generate the mutant fragments IFP1 and IFP2. Fusion constructs were transfected into HEK293T cells with a (Gly4Ser)2 linker between the PPARg/SRC-1 and YFP fragment genes to facilitate complementation when interacting proteins bring fragments into close proximity. The construct is transiently transfected in HEK293T cells 48 hours prior to treatment with test compounds. Cells are seeded into optical quality 384-well poly-D-lysine coated plates in MEM alpha medium (Invitrogen) supplemented with 10 percent FBS (Gemini Bio-Products) 1 percent penicillin and 1 percent streptomycin, and grown in 37C incubator equilibrated to 5 percent CO2. Cells are allowed to adhere for 24 hours prior to treatment with compounds of interest or controls for 24 hours. Cells are fixed in 4 percent formaldehyde and stained with Draq5 (BioStatus) to identify cells and subcellular compartment boundaries prior to signal detection. 8 Images per well were acquired on an Evotec Opera at 2 wavelengths (488 and 635nm), and the ratio of fluorescence in the nucleus relative to fluorescence in the cytoplasm (N/C Ratio) in the 488nm channel was calculated for a minimum of 350 cells per image.

Chain of Peroxisome proliferator-activated receptor gamma (Homo sapiens) (P37231 whole entry, looked up): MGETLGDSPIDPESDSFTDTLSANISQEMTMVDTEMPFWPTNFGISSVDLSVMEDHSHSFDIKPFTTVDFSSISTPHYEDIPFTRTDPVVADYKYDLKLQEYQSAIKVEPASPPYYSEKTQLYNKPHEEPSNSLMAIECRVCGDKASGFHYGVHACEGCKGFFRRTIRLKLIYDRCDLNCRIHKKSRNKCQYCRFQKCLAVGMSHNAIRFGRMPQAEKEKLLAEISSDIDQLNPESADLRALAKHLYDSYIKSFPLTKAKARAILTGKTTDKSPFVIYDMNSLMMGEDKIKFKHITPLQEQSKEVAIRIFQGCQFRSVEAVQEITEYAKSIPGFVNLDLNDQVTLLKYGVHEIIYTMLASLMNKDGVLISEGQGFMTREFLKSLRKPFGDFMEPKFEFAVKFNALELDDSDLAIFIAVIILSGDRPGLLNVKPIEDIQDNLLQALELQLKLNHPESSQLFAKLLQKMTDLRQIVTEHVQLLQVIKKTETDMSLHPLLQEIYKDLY

Structure (SMILES) | outcome
O=C(O)CC(C(=O)O)S(=O)(=O)O (stereo not given) | inactive
O=C(O)C1CCC(C(=O)O)CC1 (stereo not given) | inactive
CO[Si](C)(C)OC | inactive
O=C(Oc1ccccc1)c1ccccc1O | inactive
CC(C)(C)NC(=O)[C@H]1CC[C@H]2[C@@H]3CC[C@H]4NC(=O)C=C[C@]4(C)[C@H]3CC[C@]12C | inactive
CC(C)c1ccc(O)c(C(C)C)c1 | inactive
CC(=O)OC1CCCCC1C(C)(C)C (stereo not given) | inactive
CCCCC(C=O)CC (stereo not given) | inactive
Cc1cc(C)n(CO)n1 | inactive
CCCCCCOc1ccc(N)cc1 | inactive
CN(C)Cc1cc(CN(C)C)c(O)c(CN(C)C)c1 | inactive
CCC(C)(O)CCCC(C)C (stereo not given) | inactive
CC(C)(C)N | inactive
CCCCOCCOC(=O)COc1ccc(Cl)cc1Cl | inactive
CCCCC(CC)COC(=O)/C=C/c1ccc(OC)cc1 (stereo not given) | inactive
CCCCC(=O)O | inactive
Oc1ccccc1Cc1ccccc1O | inactive
Nc1ccc(C(=O)O)cc1 | inactive
CC1=NN(c2ccc(S(=O)(=O)O)cc2)C(=O)C1N=Nc1ccccc1 (stereo not given) | inactive
CC(C)c1cc(C(C)C)cc(C(C)C)c1 | inactive

Structure (SMILES) | outcome
O=C(O)CCC(=O)O | inactive
CCOC(=O)C1=NOC(c2ccccc2)(c2ccccc2)C1 | inactive
O=C(OCc1ccccc1)c1ccc(O)cc1 | inactive
CCCCNS(=O)(=O)c1ccccc1 | inactive
CCCCCCCCC(CO)CCCCCC (stereo not given) | inactive
O=S(=O)(O)c1ccc(N=Nc2c(O)ccc3ccccc23)cc1 | inactive
Cc1ccc([N+](=O)[O-])cc1N | inactive
C=CCOC(=O)c1ccc(C(=O)OCC=C)c(C(=O)OCC=C)c1 | inactive
CCCCC/C=C\C/C=C\CCCCCCCC(=O)O | inactive
CCCCCCCCCC[N+](C)(CCCCCCCCCC)CCC[Si](OC)(OC)OC | inactive
Cc1c(C(=O)c2c[nH]n(C)c2=O)ccc(S(C)(=O)=O)c1C1=NOCC1 | inactive
COC(=O)[C@H](Cc1ccccc1)NC(=O)[C@@H](N)CC(=O)O (H-Asp-Phe-OMe) | inactive
O=C(O)c1ccc2c(c1)C(=O)OC2=O | inactive
N#Cc1ccc(C(c2ccc(C#N)cc2)n2cncn2)cc1 | inactive
C1CNCCN1 | inactive
CCc1cccc(C)c1N | inactive
CCCCCCCCCC(C)=O | inactive
CCOC(=O)c1ccccc1C | inactive
CCCCCCO | inactive
CC1=CCC2CC1C2(C)C (stereo not given) | inactive
